Test results published in PubChem BioAssay AID1224852 (National Center for Advancing Translational Sciences (NCATS), 2016).
Inconclusive results are not listed. Calls of active or inactive are those of the source. Calls follow the shape of the dose curve; as a rule, active = well fitted curve in the direction sought with a large enough effect (not every such curve was filed as active); inconclusive = small, poorly fitted or top-dose-only effect, or effect the other way, or another doubt; inactive = no such curve, though single readings can be large or run the other way.

Assay: Cell viability assay for measurement of the protective activity of small molecules against cell death caused by Zika virus infection in human neural progenitor cells (hNPCs)
Conditions: hNPC ZIKV-induced death protection, ATP luminescence, 72 h; series mostly up to 46.1 µM
Method in brief: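 Human neural progenitor cells pretreated 1 h with compounds, then infected with Zika virus at 2 FFU/cell for 72 h at 37 C. Viability read as ATP-content luminescence; values are percent inhibition of the virus-induced viability loss.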

Structure (SMILES) | outcome
O=c1cc(-c2ccccc2)oc2cc(O)cc(O)c12 | inactive
[O-][n+]1ccccc1SSc1cccc[n+]1[O-] | inactive
O=S(=O)(O)c1ccc2nc(-c3ccccc3)[nH]c2c1 | inactive
O=C1c2ccccc2C(=O)c2c(NCCc3ccc(O)cc3)ccc(NCCc3ccc(O)cc3)c21 | inactive
COc1ccc2nc(NC(=O)Nc3ccccc3)sc2c1 | inactive
Nc1ccc(-c2ccc3ccccc3n2)cc1 | inactive
CCCCCNC(=O)N1CCC(CN(Cc2ccc(Cl)cc2)Cc2ccc([N+](=O)[O-])s2)C1 (stereo not drawn) | inactive
COc1cccc(-c2ccc(NC(=O)C3=C(C(=O)O)CCC3)c(F)c2)c1 | inactive
O=c1c2ccccc2nc2n1CCc1c-2[nH]c2ccccc12 | inactive
O=C(Nc1ccc(OC(F)(F)F)cc1)c1sccc1NCc1ccnc2ccccc12 | inactive
COc1cc2nc(-c3ccc(N4CCN(C)CC4)cc3)nc(NCCN3CCOCC3)c2cc1OC | inactive
Cc1cc(O)c2ccccc2c1O | inactive
COc1ccc(-c2cc(=O)c3c(O)cc(O)cc3o2)cc1O | inactive
Cc1ccc(O)c(-n2nc3ccccc3n2)c1 | inactive
CN1CC(=O)N/C1=N/C(=O)Nc1cccc(Cl)c1 | inactive
O=C1c2ccccc2-[n+]2ccc3c([nH]c4ccccc43)c21 | inactive
O=S(=O)(O)CCSSCCS(=O)(=O)O | inactive

Structure (SMILES) | outcome
Cc1c(N)c(=O)n(-c2ccccc2)n1C | inactive
CCCSc1ccc2nc(NC(=O)OC)[nH]c2c1 | inactive
Clc1ccccc1-c1nc(-c2ccncc2)no1 | inactive
OCc1ccc(-c2ccc(-c3ccc(CO)s3)o2)s1 | inactive
Nc1ccc(O)c(C(=O)O)c1 | inactive
C/C(=N\O)c1ccc(OCC(=O)N2CCCCC2)cc1 | inactive
O=C(c1ccccc1)c1ccc2n1CCC2C(=O)O (stereo not drawn) | inactive
O=c1cc(-c2ccccc2)oc2cc(O)c(O)c(O)c12 | inactive
CNC1[C@H](O)C(O[C@@H]2C(O)C(O[C@H]3O[C@H]([C@@H](C)NC)CC[C@H]3N)[C@@H](N)C[C@H]2N)OC[C@]1(C)O (stereo partly drawn) | inactive
c1ccc(CCNc2nc(-c3ccccc3)cs2)cc1 | inactive
CNC(=O)c1ccccc1Sc1ccc2c(/C=C/c3ccccn3)n[nH]c2c1 | inactive
O=C1C(Cl)=C(NCCN2CCOCC2)C(=O)c2ncccc21 | inactive
CN(C)c1ccc2cc(C(=O)N[C@@H](CCCN=C(N)CCl)C(=O)NCc3ccccc3)ccc2c1 | inactive
CCOC1OC(=O)C[C@H]1NC(=O)[C@@H]1CCCN1C(=O)[C@@H](NC(=O)c1ccc(N)c(Cl)c1)C(C)(C)C (stereo partly drawn) | inactive
O=C(OCc1ccccc1)c1ccc(O)cc1 | inactive
CC(C)(C)COc1ccc(-n2cc(C(=O)O)cn2)cc1C#N | inactive
